# Experimental data from publication PMC5540273 (PLoS ONE, 2017).
# How the values were obtained:
# Details in all cases: concentration: 1 μM, replicates: in singlicate; n = 1
# [1] = system: ERBB2
# [2] = system: ERBB3
# [3] = system: ERBB4
# [4] = system: T1, ERK1
# T1 construct: gene MAPK3
# [5] = system: T2, ERK2
# T2 construct: gene MAPK1
# [6] = system: T3, ERK3
# T3 construct: gene MAPK6
# [7] = system: T4, ERK4
# T4 construct: gene MAPK4
# [8] = system: T5, ERK5
# T5 construct: gene MAPK7
# [9] = system: T6, ERK8
# T6 construct: gene MAPK15
# [10] = system: ERN1
# 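Note: KINOMEscan kinase panel screen.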
SMILES,%Inh [1],%Inh [2],%Inh [3],%Inh [4],%Inh [5],%Inh [6],%Inh [7],%Inh [8],%Inh [9],%Inh [10]
Cc1cccc(-c2nc(Nc3ccncc3)c3ccccc3n2)n1 [GW855857],7%,43%,0%,0%,9%,0%,7%,30%,17%,0%
Cc1c(Cn2ccn3c(=O)cc(N4CCOCC4)nc23)cccc1C(F)(F)F [GSK2289044],0%,0%,0%,0%,0%,0%,0%,0%,0%,3%
Cn1cncc1-c1ccc2ncnc(Nc3ccc(OCc4ccccc4)cc3)c2c1 [GW320571],99.4%,43%,61%,13%,10%,0%,0%,0%,25%,0%
Cc1cc(NCC(c2ccccc2)c2ccccc2)nc(NCc2ccc(C(F)(F)F)cc2)n1 [GW497681],21%,1%,27%,0%,0%,0%,5%,0%,0%,0%
CC(C)(C)c1ccc(C(=O)Nc2cn3cc(Cl)ccc3n2)cc1,14%,0%,0%,0%,0%,0%,0%,0%,0%,0%
CS(=O)(=O)c1ccc(-c2c(-c3ncn[nH]3)sc(N3CCOCC3)c2C#N)cc1,41%,13%,12%,0%,37%,25%,12%,0%,10%,21%
O=c1cc(N2CCOCC2)nc2n(Cc3cccc(Cl)c3Cl)ccn12 [GSK2286295],0%,0%,0%,0%,6%,0%,27%,0%,2%,0%
O=C1NC(=O)C(N2CCc3ccccc32)=C1c1ccccc1Cl [SB-373598],26%,0%,0%,17%,0%,23%,11%,0%,0%,13%
COc1cc2nccc(Nc3ccc(NC(=O)c4ccc(C)cc4)c(O)c3)c2cc1OC.Cl [GW440132],14%,0%,9%,0%,2%,13%,3%,0%,1%,29%
CCCc1ccc(S(=O)(=O)NC2CCN(c3ccnc(Nc4ccc(F)cc4)n3)C2)cc1 (centres unmarked) [GSK1379715],7%,1%,25%,0%,18%,0%,13%,0%,15%,0%
COC(=O)c1c(-c2ccccc2)c2cc(C(=O)O)ccc2c(=O)n1Cc1ccccc1,0%,0%,2%,0%,16%,0%,0%,0%,0%,0%
Clc1cc(Cl)cc(Nc2ccnc(Nc3cc(Cl)cc(Cl)c3)n2)c1 [GSK175726],22%,0%,36%,0%,0%,14%,20%,0%,0%,13%
COc1cc2ncn(-c3cc(OCC4CCCO4)c(C(N)=O)s3)c2cc1OC (centres unmarked) [GSK204607],0%,20%,0%,2%,0%,20%,0%,0%,0%,0%
Cc1nnc(-c2ccc3occ(-c4ccc(S(C)=O)cc4)c3c2)[nH]1 (centres unmarked),16%,6%,5%,0%,8%,13%,0%,0%,0%,35%
NC(=O)c1nnc2ccccc2c1N,22%,45%,4%,0%,18%,0%,2%,5%,0%,22%
O=C(Nc1n[nH]c2cc(-c3cccc(F)c3F)ccc12)C1CC1 [SB-733894],0%,0%,27%,0%,0%,0%,0%,11%,28%,5%
COC(=O)c1c(-c2ccccc2)c2cc(OC)ccc2c(=O)n1Cc1ccccc1,9%,11%,0%,0%,17%,0%,14%,13%,0%,17%
